Measured values from PubChem BioAssay AID977630 (Broad Institute, 2014).
Hit rate of the full screen: of about 1,600 compounds, fewer than 10 were called active. Inconclusive results (about 48%) are left out.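 The calls were made as follows: active = Normal-ribosome green reporter loss at least double humanized-ribosome red reporter loss, with overall culture growth inhibition under a set limit; inconclusive = no clear call, values can overlap the other calls; inactive = the rest.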 Not all results are given here. Measured potencies and affinities stand elsewhere.

assay: E. coli growth inhibition, wild-type GFP versus H38 humanized RFP strain – H38 mutant RFP vs wild-type GFP, cherry-pick, dose response (AID 977630); settings: mixed culture, 24 h; series mostly up to 50 µM

outcome, inactive:
COC(=O)c1sccc1NC(=O)CNC(=O)c1ccccc1
COC(=O)c1cc(C)sc1NC(=O)CC1Nc2ccccc2NC1=O (stereo not drawn)
CCOC(=O)c1cccc(OS(=O)(=O)Cc2ccccc2)c1
CCOc1ccccc1N1CC(C(=O)Nc2cccc(S(=O)(=O)N3CCCCC3)c2)CC1=O (stereo not drawn)
c1cc2cc(-c3c(-c4ccc5c(c4)OCO5)noc3-c3ccsc3)ccc2[nH]1
Cc1cc(C)cc(NC(=O)COC(=O)CC2CCCC2)c1
COc1cc(SC)ccc1C(=O)N(Cc1ccccc1)c1ccccn1
COC(=O)c1nc(-c2ccc(C)cc2)[nH]c1C(C)(C)C
O=C(O)CNC(=O)C(c1ccccc1)c1ccccc1
O=C(C[n+]1ccc(Cc2ccccc2)cc1)Nc1ccc([N+](=O)[O-])cc1Cl
CN(C)S(=O)(=O)c1cccc(NC(=O)c2ccc3c(c2)S(=O)(=O)N=C2CCCCCN23)c1
CC1Cc2cc(-c3csc(NC(=O)Cc4ccccc4)n3)ccc2N1S(C)(=O)=O (stereo not drawn)
CCN=C1NN=C(c2ccc(C)cc2)CS1
COc1cc(CCN(C(=O)c2cc3ccccc3[nH]2)C(c2ccccn2)c2nc3ccccc3[nH]2)cc(OC)c1 (stereo not drawn)
NS(=O)(=O)c1ccc(CCNC(=O)CCCCCNc2nc(=S)[nH]c3ccccc23)cc1
CC(C)(C)S(=O)(=O)Cc1nc(-c2ccc(Cl)c(Cl)c2)cs1
Fc1ccc(-c2nc3ccc(Cl)cn3c2Cc2cccc(Cl)c2)cc1
Cc1cc(C(N)=O)nn1-c1c(Cl)cc(Cl)cc1Cl
Cc1ccc(NC(=O)COC(=O)CCNS(=O)(=O)c2c(Cl)cccc2Cl)cc1
CSc1nnnn1-c1ccc(Cl)cc1
Cc1noc(C)c1S(=O)(=O)N(Cc1ccccc1)C(C)C
Cc1cccc(-n2cnc3cc([N+](=O)[O-])ccc32)c1
Cc1ccc(S(=O)(=O)N2CCCCC2C(=O)N2CCN(c3ccccc3F)CC2)cc1 (stereo not drawn)
COC(=O)c1cc(C(=O)c2c(C)cc3ccccn23)cc([N+](=O)[O-])c1
[O-][n+]1ccccc1/C=C/c1ccccc1
Fc1ccccc1C1CCN(Cc2nc(COc3ccccc3)no2)C1 (stereo not drawn)
CC(=O)c1ccc(OCC(=O)Nc2ccc3c(c2)CCC3)cc1
Cc1ccc(Cc2c(-c3cccc(Br)c3)nc3ccc(C)cn23)cc1
COc1ccc(S(=O)(=O)N2CCOc3ccccc32)cc1
COc1ccc(-c2csc(NC(=O)c3ccccc3S(C)(=O)=O)n2)cc1
O=C(OCC(=O)N1CCOCC1)c1cccc(S(=O)(=O)N2CCCc3ccccc32)c1
O=C(CCC(=O)N1CCN(c2ccc(F)cc2)CC1)c1ccc(F)cc1
COc1ccc(C(=O)Nc2cccc3ccccc23)cc1
Cc1cc(-c2ccc(C)c(S(=O)(=O)NCC3CCN(Cc4ccccc4F)CC3)c2)on1
O=S(=O)(c1cnc(Cl)c(Cl)c1)N1CCc2ccccc21
O=C(COC(=O)c1ccccc1O)NCCC1=CCCCC1
C=CCN(c1ccccc1)S(=O)(=O)c1ccc(Cl)c(C(=O)OCC(=O)NCCCN2CCCC2=O)c1
CCN(C(=O)COC(=O)CCc1ccccc1)c1ccccc1
